For 13 compounds, growth results are on record in PubChem BioAssay (NCI).

What all share (experiment): NCI-60 one-dose screen, 48 h (100 = growth as untreated, 0 = no growth, -100 = all killed)
Common to all, as to conditions: 10 µM unless noted

Assay [1] has as its system SR leukemia.
The test system of assay [2] is RPMI-8226 leukemia.
Assay [3] relates to OVCAR-8 ovarian.
Assay [4] has as its system OVCAR-5 ovarian.
The subject of assay [5] is OVCAR-4 ovarian.
Assay [6] relates to SK-OV-3 ovarian.
Assay [7] has as its system IGROV1 ovarian.
Assay [8] deals with OVCAR-3 ovarian.
The test system of assay [9] is HS 578T breast.
Assay [10] deals with NCI/ADR-RES ovarian.

Molecules are shown by their SMILES. “And” between values parts separate entries of the source, which are not always exact repeats. Identical values can stand only once. Compounds without any hit were thinned out: in the full panel of roughly 83,000, 20% have a hit.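 Plates (96-well) were seeded with cells, treated with compound at one concentration, and incubated for 48 hours before percent growth was determined.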 The source made the active and inactive calls. How the source made its calls: active means growth percent below 10; inactive means the rest.

With `Cc1ccc(C(=O)Nc2nc3c(s2)CN(Cc2ccccc2)CC3)cn1`, the growth is 64% (inactive) in assay [1]; 77.8% (inactive) in assay [2]; 95.7% (inactive) in assay [3]; 103% (inactive) in assay [4]; 78.7% (inactive) in [5]; 89.2% (inactive) in assay [6]. Besides, the growth in [7] was 82.4% (inactive); in assay [8], 88.1% (inactive); in assay [9], 98.3% (inactive); in assay [10] it was 70.5% (inactive).

In the case of `Cc1cccc(Cc2cnc(NC(=O)CCCOc3ccc(Cl)cc3)s2)c1`, the growth in [1] was 18.4% (inactive); in assay [2] it was 22.9% (inactive); in assay [3] it was 37.6% (inactive); in assay [4] it was 36.2% (inactive); in assay [5] it was 31.3% (inactive); in assay [6] it was 36.4% (inactive). Besides, the growth in [7] is 39.1% (inactive); in assay [8] it was 7.26% (active); in assay [9] it was 21.4% (inactive); in [10], 32.3% (inactive).

As to `O=Nc1ccc(NO)c2ccccc12`, the growth is 106% (inactive) and 43.8% (inactive) in assay [1]; 92.2% (inactive) and 54.7% (inactive) in assay [2]; 97.9% (inactive) and 87% (inactive) in assay [3]; 109% (inactive) and 116% (inactive) in assay [4]; 92.3% (inactive) and 35.8% (inactive) in assay [5]; 94.2% (inactive) and 106% (inactive) in [6]. For the same compound, the growth was 86.1% (inactive) and 61.5% (inactive) in assay [7]; 98.7% (inactive) and 0.0919% (active) in [8]; 97.5% (inactive) and 14.5% (inactive) in [10].

Turning to `NNCCc1ccccc1`, the growth was 106% (inactive) and 104% (inactive) in [1]; 95.3% (inactive) and 110% (inactive) in assay [2]; 116% (inactive) and 96.7% (inactive) in assay [3]; 93.1% (inactive) in [4]; 101% (inactive) and 96.9% (inactive) in assay [5]; 108% (inactive) and 94.9% (inactive) in [6]. Moreover, the growth in [7] is 97.2% (inactive); in [8], 122% (inactive) and 100% (inactive); in assay [9], 116% (inactive) and 94.1% (inactive); in [10], 104% (inactive) and 91.4% (inactive).

As to `S=c1nc(CS)[nH]c2ccccc12`, the growth in assay [1] is 101% (inactive); in [2], 102% (inactive); in [3], 90.9% (inactive); in assay [4] it was 102% (inactive); in [5] it was 94.3% (inactive); in assay [6], 100% (inactive). Also, the growth in [7] was 85.7% (inactive); in [8], 106% (inactive); in assay [9], 94.1% (inactive); in [10], 101% (inactive).

Take `CCOC(=O)c1nc2c3ccccc3cnn2c1C(=O)c1ccc(OC)cc1`: the growth is 90.6% (inactive) in assay [1]; 95.6% (inactive) in assay [2]; 98.2% (inactive) in [3]; 106% (inactive) in [4]; 89.4% (inactive) in assay [5]; 81.6% (inactive) in [6]. Also, the growth in assay [7] is 105% (inactive); in [8] it was 110% (inactive); in [10], 94.4% (inactive).

In the case of `Cc1ccc2c(c1)C(C)Cc1c(ncnc1-n1cnc3cc(C)ccc31)N2C` (stereo unspecified), the growth in assay [1] was 1.44% (active); in assay [2] it was -0.691% (active); in assay [3], 0.0907% (active); in assay [4], 79% (inactive); in [5], 61.7% (inactive); in assay [6], 5.86% (active). Moreover, the growth in [7] was 21.9% (inactive); in [8], 20.2% (inactive); in assay [9], 31.6% (inactive); in assay [10], 5.12% (active).

For the compound `COc1ccc(C/C(C)=C(/c2ccc(OCCN3CCCC3)cc2)c2ccc(OC(=O)NCc3ccccc3)cc2)cc1`, the growth in [1] is -22.6% (active); in [2] it was 66.7% (inactive); in [3], 89.4% (inactive); in assay [4] it was 81% (inactive); in assay [5], 81.6% (inactive); in [6], 104% (inactive). In addition, the growth in assay [7] was 101% (inactive); in assay [8] it was 89.8% (inactive); in assay [10] it was 97.1% (inactive).

Consider `CCn1cc(C(=O)NN=C2CCCC2)c(=O)c2ccc(C)nc21`, for which the growth in assay [1] is 99.2% (inactive); in assay [2] it was 92.7% (inactive); in assay [3] it was 90% (inactive); in [4] it was 94% (inactive); in assay [5], 83.7% (inactive); in [6], 91.2% (inactive). Further, the growth in assay [7] is 85% (inactive); in [8], 94.3% (inactive); in assay [9], 88.8% (inactive); in assay [10], 89.8% (inactive).

For the compound `COc1cc(-c2[nH]ncc2Nc2ccc(Cl)cc2)cc(OC)c1OC`, the growth in assay [1] was 67.7% (inactive); in assay [2], 21.1% (inactive); in assay [3], 67.5% (inactive); in assay [4], 75.7% (inactive); in [5], 71.6% (inactive); in assay [6], 64.3% (inactive). Besides, the growth is 69.8% (inactive) in assay [7], 86.1% (inactive) in assay [8], 66% (inactive) in [9] and 61.7% (inactive) in assay [10].

As to `O=C(Nc1ncc(Cc2cccc(C(F)(F)F)c2)s1)c1ccc(-n2cnnn2)cc1`, the growth in assay [1] was 61.2% (inactive); in [2], 51.5% (inactive); in [3], 58.5% (inactive); in assay [4] it was 74.2% (inactive); in assay [5], 33.6% (inactive); in [6], 86.4% (inactive). Further, the growth in assay [7] is 74.6% (inactive); in [8] it was 72.1% (inactive); in assay [9] it was 79.3% (inactive); in [10], 35.9% (inactive).

Turning to `O=C(N=Nc1c(O)[nH]c2ccccc12)Nc1ccccc1Cl`, the growth is 77.1% (inactive) in assay [1]; 84.8% (inactive) in assay [2]; 97.5% (inactive) in [3]; 93.6% (inactive) in assay [4]; 71% (inactive) in assay [5]; 94.4% (inactive) in [6]. In addition, the growth in [7] was 65.3% (inactive); in assay [8], 101% (inactive); in [10] it was 93% (inactive).

For the compound `C#CCn1cnc2cnc(Nc3cccc(NC(=O)CCl)c3)nc21`, the growth in [1] is 1.67% [6.25 µM] (active); in assay [2] it was -14.9% [6.25 µM] (active); in assay [3], 8.6% [6.25 µM] (active); in assay [4], 14.8% [6.25 µM] (inactive); in [5], 13% [6.25 µM] (inactive); in assay [6] it was 15.3% [6.25 µM] (inactive). In addition, the growth in assay [7] was -38.1% [6.25 µM] (active); in assay [8], -44.9% [6.25 µM] (active); in assay [9], 10.4% [6.25 µM] (inactive); in [10] it was 2.34% [6.25 µM] (active).
